# Measurements taken from PubChem BioAssay (NCATS).
# Unmarked numbers belong to inactive results. Inconclusive results are not listed. Entries that show only a call come without a potency. Activity calls are given as the source filed them. The call rests on the fitted dose curve; in most records, active means well fitted curve in the direction sought with a large enough effect; inconclusive means small, poorly fitted or top-dose-only effect, or another doubt; inactive means no such curve, though single readings can be large; an effect the other way counts as inactive or inconclusive. Where a SMILES comes first, the peptide text is derived from it. The star is where a group is joined. PhAc = O=C(Cc1ccccc1)*
# Assays:
# [1] = biological target: Glutathione peroxidase 1 (Homo sapiens) (UniProt P07203); assay: Primary qHTS Assay for Inhibitors of Recombinant Selenoprotein Glutathione Peroxidase 1 (GPX1) (AID 1845191); further: nearly all actives have a fitted effect of over 65% in size
# Sequence of Glutathione peroxidase 1 (Homo sapiens) (P07203 whole entry, looked up): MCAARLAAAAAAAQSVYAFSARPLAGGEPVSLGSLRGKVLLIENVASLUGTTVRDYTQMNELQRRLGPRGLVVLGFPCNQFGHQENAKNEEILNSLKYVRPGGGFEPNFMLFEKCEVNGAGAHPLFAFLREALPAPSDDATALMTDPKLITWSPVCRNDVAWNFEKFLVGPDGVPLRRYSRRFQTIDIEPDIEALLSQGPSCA
# Outline: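 Recombinant GPX1 (10 nM final) was preincubated with compound for 30 min at room temperature, then reacted with 1 mM GSH, 0.5 mM CHP, 0.5 mM NADPH and 100 nM glutathione reductase; NADPH fluorescence (340/450 nm) was read at 0 and 15 min.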
# [2] = biological target: Phospholipid hydroperoxide glutathione peroxidase GPX4 (Homo sapiens) (UniProt P36969); assay: Primary qHTS Assay for Inhibitors of Recombinant Selenoprotein Glutathione Peroxidase 4 (GPX4) (AID 1845192); further: nearly all actives have a fitted effect of over 65% in size; on activity change, negative = inhibition: series mostly up to about 50 µM
# Sequence of Phospholipid hydroperoxide glutathione peroxidase GPX4 (Homo sapiens) (P36969 whole entry, looked up): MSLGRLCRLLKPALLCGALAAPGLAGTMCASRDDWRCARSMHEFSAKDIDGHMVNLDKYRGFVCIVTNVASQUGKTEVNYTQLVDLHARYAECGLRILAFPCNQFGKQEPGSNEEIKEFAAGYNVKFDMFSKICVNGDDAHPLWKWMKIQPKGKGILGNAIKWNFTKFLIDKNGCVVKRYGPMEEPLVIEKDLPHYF
# Outline: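 GR-coupled readout: 100 nM GR, 1 mM GSH, 0.5 mM NADPH; NADPH fluorescence (ex 340/em 450 nm) read at t=0 and after 15 min RT. GPX4 200 nM, preincubated 30 min with compound; substrate 0.5 mM CHP.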
# [3] = biological target: Luciferin 4-monooxygenase (Photinus pyralis) (UniProt P08659); assay: Primary firefly luciferase (FLuc) qHTS assay for identification of artifact compounds. (AID 1845220); further: nearly all actives have a fitted effect of over 60% in size; further: potency means the concentration at half of the fitted maximal effect; on activity change, negative = inhibition: series mostly up to about 54 µM
# Outline: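 Reaction readout was CCD-imaged luminescence, taken 5 min after adding 10 nM purified firefly enzyme to compound-treated wells holding 10 uM luciferin and ATP in pH 7.6 buffer.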
# [4] = Primary fluorescence-based thiol-reactive (MSTI) qHTS assay for identification of artifact compounds. (AID 1845221); further: nearly all actives have a fitted effect of over 65% in size; further: potency means the concentration at half of the fitted maximal effect;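 on activity change, negative = thiol reactive: series mostly up to about 54 µM; thiol-reactive compounds lower the probe fluorescence signal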
# Outline: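 Reactivity toward the thiol probe MSTI (4 uM) is scored by fluorescence at Ex/Em 525/598 nm after 1 h at room temperature. Acetyl-MSTI and MSTI define the activity scale.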
# [5] = tested on: Nanoluciferase (engineered Oplophorus gracilirostris luciferase); assay: Primary Nanoluciferase (NLuc) qHTS assay for identification of artifact compounds. (AID 1845222);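 further: NLuc secreted into diluted conditioned medium of S16 cells; series mostly up to about 54 µM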
# Outline: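 Concentration-response data were obtained by luminescence after 5 min with Nano-Glo substrate at 1:100. The enzyme was diluted S16 NLuc-expressing cell medium, preincubated with compound for 15 min at RT. Curves were fitted with a 4-parameter Hill model.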
# [6] = Primary redox qHTS assay for identification of artifact compounds. (AID 1845223)
# Outline: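 Amplex Red (25 uM) and HRP (250 mU/mL) in HBSS, with compounds for 15 min, then 250 uM DTT for 30 min, room temperature, dark. Fluorescence 525/598 nm read; normalized to DMSO and 10 uM DA3003; Hill fit.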
SMILES,Potency [1],Potency [2],Potency [3],Potency [4],Potency [5],Potency [6],"activity change, negative = inhibition [3]","activity change, negative = thiol reactive [4]","activity, negative = inhibition [5]",redox activity (% of DA3003) [6]
COC(=O)C1=COC(O[C@@H]2O[C@H](CO)[C@@H](O)[C@H](O)[C@H]2O)[C@@H]2[C@@](C)(O)[C@@H](OC(=O)/C=C/c3ccccc3)C[C@]12O (stereo not given in full),inactive,inactive,inactive,13 µM (active),inactive,inactive,,,,
CCOC(=O)CNC(=O)[C@@H]1CCCN1C(=O)Cc1ccccc1 (PhAc-Pro-Gly-OEt),inactive,inactive,inactive,inactive,inactive,inactive,,,,
Oc1ccccc1-c1cc(-c2ccccc2F)[nH]n1,inactive,inactive,1.69 µM (active),inactive,inactive,inactive,,,,
CC1=C(CO)CC(C(C)C2CCC3C4CC=C5CC(OC6OC(COC7OC(CO)C(O)C(O)C7O)C(O)C(O)C6O)CC(O)C5(C)C4CCC23C)OC1=O (stereo not given),inactive,inactive,inactive,inactive,inactive,inactive,,,,
CCC(C)(C)C1CCc2c(sc(NC(=O)c3ccc(Br)cc3)c2C#N)C1 (stereo not given),inactive,inactive,inactive,inactive,inactive,inactive,,,,
Cc1ccccc1-n1nc(-c2c(-c3ccc(F)cc3)nn3c2NC[C@@H](CO)C3)ccc1=O,inactive,inactive,inactive,inactive,inactive,inactive,,,,
COC(=O)C1(C)CCCC2(C)c3ccc(C(C)C)cc3C(O)C(O)C12 (stereo not given),inactive,inactive,inactive,inactive,inactive,inactive,,,,
C[C@]1(O)CC[C@@H]2C(C(=O)O)=CO[C@@H](O[C@@H]3O[C@H](COC(=O)/C=C/c4ccc(O)c(O)c4)[C@@H](O)[C@H](O)[C@H]3O)[C@@H]21,inactive,inactive,inactive,3.27 µM (active),inactive,inactive,,,,
CC1=CC(=O)[C@]2(O[C@@H]3O[C@@H](C)[C@H](O)[C@@H](O)[C@H]3O)C=CO[C@@H](O[C@@H]3O[C@H](CO)[C@@H](O)[C@H](O)[C@H]3O)[C@H]12,inactive,inactive,inactive,5.82 µM (active),inactive,inactive,,,,
Cc1cn(C[C@H](N)C(=O)O)c(=O)n(Cc2ccsc2C(=O)O)c1=O,inactive,inactive,inactive,inactive,inactive,inactive,,,,
O=C(O)CC(CCc1ccccc1)OC1OC(CO)C(O)C(O)C1O (stereo not given),inactive,inactive,inactive,5.21 µM (active),inactive,inactive,,,,
C/C=C(\C)C(=O)OC1CC2C(CC=C3CC(OC4CC(OC)C(OC5CC(OC)C(OC6CC(OC)C(OC7CC(OC)C(OC8CC(OC)C(OC9OC(CO)C(O)C(O)C9O)C(C)O8)C(C)O7)C(C)O6)C(C)O5)C(C)O4)CCC32C)C2(O)CCC(C(C)=O)C12C (stereo not given),inactive,inactive,,,,,2.55% [at 11.6 µM],7.96% [at 11.5 µM],4.2% [at 11.6 µM],12.2% [at 11.5 µM]
CC(=O)O[C@@H]1[C@H](OC(C)=O)C[C@@]2(C)C(CC[C@@H](C)[C@]23Cc2c(O)cc4c(c2O3)CN([C@@H](CCC(=O)O)C(=O)O)C4=O)C1(C)C (stereo not given in full),inactive,inactive,inactive,inactive,inactive,inactive,,,,
CCC(C)C(=O)O[C@H]1[C@@H](O[C@H]2O[C@H](CO)[C@@H](O)[C@H](O)[C@H]2O)O[C@H](CO)[C@@H](O)[C@@H]1O (stereo not given in full),inactive,inactive,inactive,inactive,inactive,inactive,,,,
CC(=O)OC12CC(C)C(O)C1/C=C(/COC1OC(CO)C(O)C(O)C1O)CCC1C(/C=C(\C)C2=O)C1(C)C (stereo not given),inactive,inactive,inactive,inactive,inactive,inactive,,,,
COc1c2cc(c(O)c1OC)CCCCC(O)CCc1ccc(O)c-2c1 (stereo not given),inactive,inactive,inactive,inactive,inactive,inactive,,,,
CC1=C(CC/C(C)=C/C(=O)O)[C@@]2(C)CCCC(C)(C)C2CC1=O (stereo not given in full),inactive,inactive,inactive,inactive,inactive,inactive,,,,
CC(=O)N[C@H]1[C@H](O[C@H]2CC[C@]3(C)C4CC=C5[C@@H]6CC(C)(C)CC[C@]6(C(=O)O)[C@H](O)C[C@@]5(C)[C@]4(C)CC[C@H]3C2(C)C)O[C@H](CO)[C@@H](O)[C@@H]1O (stereo not given in full),inactive,inactive,inactive,inactive,inactive,inactive,,,,
C/C=C/C=C/C=C/C(=O)O[C@@H]1C=C(CO)[C@](O)(CO)[C@@]2(C)CCCC(C)(C)[C@H]12,inactive,inactive,inactive,inactive,inactive,inactive,,,,
CC1OC(O[C@@H]2[C@H](O)[C@@H](OC3OC(CO)C(O)C(O)C3O)[C@H](OC(=O)[C@]34CCC(C)(C)C[C@H]3C3=CCC5[C@@]6(C)CC[C@H](O[C@@H]7O[C@H](C(=O)O)[C@@H](O)[C@H](O[C@@H]8OC[C@@H](O)[C@H](O)[C@H]8O)[C@H]7O[C@@H]7O[C@H](CO)[C@H](O)[C@H](O)[C@H]7O)[C@@](C)(C=O)C6CC[C@@]5(C)[C@]3(C)C[C@H]4O)O[C@@H]2C)C(O)C(O)C1OC1OCC(O)C(O)C1O (stereo not given in full),inactive,inactive,,,,,1.16% [at 6.45 µM],299% [at 6.41 µM],0% [at 6.45 µM],-1.5% [at 6.41 µM]
